The panel holds about 79,000 compounds, 15% with a hit somewhere; the sample as a whole holds those more often. The source made the active and inactive calls. Cut-off read from the data, not from the text of the source: active = growth inhibition above about 70%; inactive = the rest.
Tests used:
[1] = NCI Yeast Anticancer Drug Screen. Data for the rad52 strain (AID 147);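 note: 0% = growth of vehicle-treated control cultures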; conditions: S. cerevisiae rad52 mutant growth inhibition, stronger effect = higher value
Procedure, shortened: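 Here a repair-compromised yeast strain receives each compound; its growth is then quantified and normalised to vehicle-only controls.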

[2] = NCI Yeast Anticancer Drug Screen. Data for the wt1 strain (AID 149);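 note: 0% = growth of vehicle-treated wt1 cultures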; conditions: S. cerevisiae wt1 strain (SPY 50644) growth inhibition, stronger effect = higher value
Procedure, shortened: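 The wt1 strain was treated with compounds, and growth was compared with vehicle-treated cultures to give inhibition.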

[3] = NCI Yeast Anticancer Drug Screen. Data for the rad50EPP+ strain (AID 151);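 note: 0% = growth of vehicle-treated control cultures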; conditions: S. cerevisiae rad50 mutant strain, stronger effect = higher value
Procedure, shortened: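 Read-out is yeast growth inhibition relative to vehicle; cells used were the rad50EPP+ strain.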

[4] = NCI Yeast Anticancer Drug Screen. Data for the rad50 strain (AID 155);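 note: 0% = growth of vehicle-only cultures of the same strain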; conditions: S. cerevisiae rad50 strain growth inhibition, stronger effect = higher value
Procedure, shortened: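 Cells are treated with compound, grown, and their growth is then scored against vehicle-only cultures of the same repair-deficient yeast strain.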

[5] = NCI Yeast Anticancer Drug Screen. Data for the mec2-1 strain (AID 157); conditions: S. cerevisiae mec2-1 strain, stronger effect = higher value
Procedure, shortened: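 Using mec2-1 yeast: add compound, measure growth, express inhibition versus vehicle-treated cultures.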

[6] = NCI Yeast Anticancer Drug Screen. Data for the rad14 strain (AID 159);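 note: 0% = growth of vehicle-treated control cultures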; conditions: S. cerevisiae rad14 strain growth inhibition, stronger effect = higher value
Procedure, shortened: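 Readout: yeast growth inhibition, referenced to vehicle-only cultures. Strain bears a defined alteration in DNA damage repair.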

[7] = NCI Yeast Anticancer Drug Screen. Data for the sgs1 mgt1 strain (AID 161);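 note: 0% = growth of cultures given vehicle only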; conditions: S. cerevisiae sgs1 mgt1 strain, stronger effect = higher value
Procedure, shortened: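 Compounds are added to genetically altered yeast, and growth is compared with cultures given vehicle alone to give percent inhibition.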

[8] = NCI Yeast Anticancer Drug Screen. Data for the CLN2oe strain (AID 163);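 note: 0% = growth of vehicle-only control cultures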; conditions: S. cerevisiae CLN2oe strain, stronger effect = higher value
Procedure, shortened: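 Whole-cell yeast growth assay. A strain engineered for altered cell-cycle control received compound, and inhibition relative to vehicle-treated cultures was recorded.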

[9] = NCI Yeast Anticancer Drug Screen. Data for the cln2 rad14 strain (AID 165);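 note: 0% = growth equal to vehicle treated cultures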; conditions: S. cerevisiae cln2 rad14 strain, stronger effect = higher value
Procedure, shortened: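 Yeast strain cln2 rad14, bearing defects in cell cycle control and DNA repair, serves as the test system; values reflect growth inhibition compared with vehicle.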

[10] = NCI Yeast Anticancer Drug Screen. Data for the bub3 strain (AID 167); conditions: S. cerevisiae bub3 mutant strain, stronger effect = higher value
Procedure, shortened: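 Part of a panel of yeast mutants defective in DNA damage repair or cell cycle regulation. Each strain is grown with compound, and inhibition is calculated relative to solvent-treated cultures.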

[11] = NCI Yeast Anticancer Drug Screen. Data for the wt2 strain (AID 169);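 note: 0% = growth of vehicle-treated yeast cultures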; conditions: S. cerevisiae wt2 strain growth inhibition, stronger effect = higher value
Procedure, shortened: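 Treated yeast vs. vehicle-treated yeast: growth inhibition determined.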

[12] = NCI Yeast Anticancer Drug Screen. Data for the mlh1 strain (AID 171);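 note: 0% = growth of vehicle-treated control cultures of the same strain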; conditions: S. cerevisiae mlh1 strain growth inhibition, stronger effect = higher value
Procedure, shortened: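 A yeast strain with a defined genetic lesion serves as the test organism. Cultures receive compound or vehicle, and growth is measured.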

[13] = NCI Yeast Anticancer Drug Screen. Data for the sgs1 strain (AID 173);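 note: 0% = growth of vehicle-only control cultures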; conditions: S. cerevisiae sgs1 mutant, stronger effect = higher value
Procedure, shortened: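 A genetically defined yeast mutant is incubated with the test compound, and its growth is compared to that of the same strain given vehicle.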

[14] = NCI Yeast Anticancer Drug Screen. Data for the mlh1 rad18 strain (AID 175); conditions: S. cerevisiae mlh1 rad18 strain growth inhibition, stronger effect = higher value
Procedure, shortened: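 Steps: expose repair-defective yeast to compound; measure growth; express inhibition against vehicle-treated controls.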

[15] = NCI Yeast Anticancer Drug Screen. Data for the rad18 strain (AID 177); conditions: S. cerevisiae rad18 mutant growth inhibition, stronger effect = higher value
Procedure, shortened: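 Measured value is growth inhibition of a yeast strain bearing a DNA repair alteration, referenced to vehicle-treated cells.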

[16] = NCI Yeast Anticancer Drug Screen. Data for the mgt1 strain (AID 153); conditions: S. cerevisiae mgt1 mutant growth inhibition, stronger effect = higher value
Procedure, shortened: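 Measured: inhibition of mgt1 yeast growth by compound, normalized to vehicle-treated cultures.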

[17] = at 5.0 µM (retest, dose inferred, filed as 0.5)
[18] = at 50.0 µM (retest, dose inferred, filed as 5.0)

Measured: growth inhibition

CSc1nc(C)c(CCOC(C)=O)c(N=P(c2ccccc2)(c2ccccc2)c2ccccc2)n1
active: [1]; at 100.0 µM 92% | [2]; at 100.0 µM 92% | [4]; at 50.0 µM 92.2% | [4]; at 100.0 µM 90% | [5]; at 50.0 µM 94.3% | [5]; at 100.0 µM 90% | [6]; at 100.0 µM 87% | [7]; at 50.0 µM 96.5% | [8]; at 100.0 µM 77% | [9]; [18] 86% | [9]; at 50.0 µM 74.8% | [10]; [18] 93% | [10]; at 50.0 µM 95.6% | [10]; at 100.0 µM 92% | [11]; at 100.0 µM 92% | [12]; at 100.0 µM 92% | [13]; at 100.0 µM 93% | [14]; at 50.0 µM 94.6% | [15]; at 100.0 µM 91%
inactive: [1]; at 1.2 µM 10% | [1]; at 3.7 µM 4% | [1]; at 11.0 µM -3% | [1]; at 33.0 µM -9% | [2]; at 1.2 µM 9% | [2]; at 3.7 µM 5% | [2]; at 11.0 µM -2% | [2]; at 33.0 µM -3% | [3]; at 1.2 µM 12% | [3]; at 3.7 µM 5% | [3]; at 11.0 µM 1% | [3]; at 33.0 µM 1% | [3]; at 100.0 µM 13% | [4]; at 1.2 µM 7% | [4]; at 3.7 µM -8% | [4]; [17] 16% | [4]; at 11.0 µM -21% | [4]; at 33.0 µM -1% | [4]; [18] 42% | [5]; at 1.2 µM 12% | [5]; at 3.7 µM 8% | [5]; [17] -14% | [5]; at 11.0 µM 1% | [5]; at 33.0 µM 1% | [5]; [18] 3% | [6]; at 1.2 µM 9% | [6]; at 3.7 µM 2% | [6]; at 11.0 µM -4% | [6]; at 33.0 µM -5% | [7]; [17] -2% | [7]; [18] 22% | [8]; at 1.2 µM 18% | [8]; at 3.7 µM 10% | [8]; at 11.0 µM 0% | [8]; at 33.0 µM 3% | [9]; [17] 3% | [10]; at 1.2 µM 4% | [10]; at 3.7 µM 6% | [10]; [17] 10% | [10]; at 11.0 µM 3% | [10]; at 33.0 µM 3% | [11]; at 1.2 µM 10% | [11]; at 3.7 µM 3% | [11]; at 11.0 µM -4% | [11]; at 33.0 µM -1% | [12]; at 1.2 µM 12% | [12]; at 3.7 µM 5% | [12]; at 11.0 µM -2% | [12]; at 33.0 µM -2% | [13]; at 1.2 µM 7% | [13]; at 3.7 µM 3% | [13]; at 11.0 µM -4% | [13]; at 33.0 µM -2% | [14]; [17] 0% | [14]; [18] 23% | [15]; at 1.2 µM 16% | [15]; at 3.7 µM 12% | [15]; at 11.0 µM 4% | [15]; at 33.0 µM 3%

CC(=O)OC1CC2C(C)(C)C(=O)C=C[C@]2(C)C2CCC3(C)C(=CCC3[C@H](CO)C[C@H](O)C(=O)C(C)(C)O)[C@]12C (stereo partly specified)
active: [1]; at 100.0 µM 81% | [2]; at 100.0 µM 75% | [16]; at 33.0 µM 90% | [16]; at 100.0 µM 94% | [7]; [18] 93% | [7]; at 50.0 µM 88.8% | [8]; at 100.0 µM 82% | [10]; at 100.0 µM 78% | [11]; at 33.0 µM 86% | [11]; at 100.0 µM 95% | [12]; at 33.0 µM 86% | [12]; at 100.0 µM 92% | [13]; at 33.0 µM 87% | [13]; at 100.0 µM 93% | [15]; at 100.0 µM 74%
inactive: [1]; at 1.2 µM -7% | [1]; at 3.7 µM -4% | [1]; at 11.0 µM -3% | [1]; at 33.0 µM 11% | [2]; at 1.2 µM -26% | [2]; at 3.7 µM -17% | [2]; at 11.0 µM -31% | [2]; at 33.0 µM -21% | [16]; at 1.2 µM -26% | [16]; at 3.7 µM -34% | [16]; at 11.0 µM 53% | [4]; at 1.2 µM -5% | [4]; at 3.7 µM -18% | [4]; [17] -14% | [4]; at 11.0 µM -16% | [4]; at 33.0 µM 6% | [4]; [18] 23% | [4]; at 50.0 µM 44.9% | [4]; at 100.0 µM 62% | [5]; at 1.2 µM -56% | [5]; at 3.7 µM -56% | [5]; [17] -10% | [5]; at 11.0 µM -77% | [5]; at 33.0 µM -40% | [5]; [18] 12% | [5]; at 50.0 µM 42.8% | [5]; at 100.0 µM 53% | [7]; [17] 35% | [8]; at 1.2 µM -41% | [8]; at 3.7 µM -14% | [8]; at 11.0 µM -7% | [8]; at 33.0 µM 0% | [9]; [17] 32% | [9]; [18] 43% | [9]; at 50.0 µM 26.6% | [10]; at 1.2 µM -24% | [10]; at 3.7 µM -35% | [10]; [17] 13% | [10]; at 11.0 µM -41% | [10]; at 33.0 µM -29% | [10]; [18] 50% | [10]; at 50.0 µM 38.1% | [11]; at 1.2 µM -32% | [11]; at 3.7 µM -18% | [11]; at 11.0 µM 50% | [12]; at 1.2 µM -35% | [12]; at 3.7 µM -23% | [12]; at 11.0 µM 39% | [13]; at 1.2 µM -34% | [13]; at 3.7 µM -5% | [13]; at 11.0 µM 60% | [14]; [17] -6% | [14]; [18] 39% | [14]; at 50.0 µM 26.1% | [15]; at 1.2 µM -21% | [15]; at 3.7 µM -21% | [15]; at 11.0 µM -17% | [15]; at 33.0 µM 3%

Source: PubChem BioAssay (NCI)
